About 1,600 (0.52%) of roughly 310,000 compounds were called active. Shown is part of a subset that was picked to be rich in actives. Values without a mark were called inactive.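 Rule for the calls: active = activation above the mean of controls blocked by dofetilide plus 5 SD; inactive = the rest.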

Chain of Voltage-gated inwardly rectifying potassium channel KCNH2 (Homo sapiens) (Q12809 whole entry, looked up): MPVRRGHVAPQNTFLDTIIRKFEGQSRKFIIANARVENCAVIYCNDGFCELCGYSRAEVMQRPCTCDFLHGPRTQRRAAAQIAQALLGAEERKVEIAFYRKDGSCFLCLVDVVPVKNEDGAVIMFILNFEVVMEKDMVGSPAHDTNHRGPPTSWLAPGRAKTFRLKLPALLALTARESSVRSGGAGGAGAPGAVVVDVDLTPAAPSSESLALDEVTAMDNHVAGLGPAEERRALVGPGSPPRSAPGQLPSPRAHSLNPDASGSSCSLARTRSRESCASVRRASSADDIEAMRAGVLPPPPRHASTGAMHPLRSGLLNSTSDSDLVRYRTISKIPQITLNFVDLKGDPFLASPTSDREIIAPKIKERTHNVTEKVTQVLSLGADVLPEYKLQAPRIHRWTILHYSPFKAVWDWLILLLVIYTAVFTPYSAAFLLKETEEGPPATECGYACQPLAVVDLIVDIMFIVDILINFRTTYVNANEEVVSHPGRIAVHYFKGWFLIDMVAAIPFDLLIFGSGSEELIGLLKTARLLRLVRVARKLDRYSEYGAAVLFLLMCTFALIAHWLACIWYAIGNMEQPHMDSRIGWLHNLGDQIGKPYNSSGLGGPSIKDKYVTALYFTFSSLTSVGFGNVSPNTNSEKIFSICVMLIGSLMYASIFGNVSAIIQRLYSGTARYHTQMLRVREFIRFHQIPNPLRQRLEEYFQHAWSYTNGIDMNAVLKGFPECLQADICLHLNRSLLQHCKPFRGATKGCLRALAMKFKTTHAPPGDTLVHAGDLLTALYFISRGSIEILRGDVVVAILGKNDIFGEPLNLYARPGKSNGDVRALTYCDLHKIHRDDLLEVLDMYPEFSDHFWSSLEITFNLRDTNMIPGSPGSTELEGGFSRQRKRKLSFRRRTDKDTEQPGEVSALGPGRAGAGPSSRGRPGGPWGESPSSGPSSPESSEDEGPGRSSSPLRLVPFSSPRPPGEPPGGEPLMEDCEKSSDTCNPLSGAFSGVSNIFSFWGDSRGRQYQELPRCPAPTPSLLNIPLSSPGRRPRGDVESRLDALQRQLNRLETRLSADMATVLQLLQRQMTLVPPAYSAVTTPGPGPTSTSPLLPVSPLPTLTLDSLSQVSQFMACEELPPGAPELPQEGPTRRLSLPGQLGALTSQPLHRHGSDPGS

This assay concerns the target Voltage-gated inwardly rectifying potassium channel KCNH2 (Homo sapiens) (UniProt Q12809). Put plainly: compounds relieving dofetilide block of hERG – cell-based, CHO-hERG, FluxOR thallium flux, dofetilide IC70, primary screen (AID 1511).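 Note: thallium influx through hERG after potassium depolarization seen as dye fluorescence rise.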 Conditions: dofetilide IC70 present, at 10 µM, hits give high values. In general terms: The hERG channel carries a current that helps repolarise heart muscle cells.
With `CN(C)c1cc(N)c2ccccc2n1` (tested in a mixture with another compound), the activation (rescue from dofetilide block), less the hit threshold was 5% (active).
Consider `NC1=NN(c2cccc(C(=O)O)c2)C(=O)C1`, for which the activation (rescue from dofetilide block), less the hit threshold was -7.19%.
On to `CCSc1ccccc1C(=O)NCc1ccc(OC)cc1`, for which the activation (rescue from dofetilide block), less the hit threshold is 0.47%.
As for `COCCN1C=C2C(=O)C(C)(OC(=O)C3CCCC3)C(=O)C=C2C=C1c1ccsc1` (stereo not given), the activation (rescue from dofetilide block), less the hit threshold is -7.58%.
As for `Clc1cccc(N=C2NN=C(c3ccc4c(c3)OCCO4)CS2)c1`, the activation (rescue from dofetilide block), less the hit threshold is -12.5%.
Turning to `S=c1ccc2ccccc2[nH]1`, the activation (rescue from dofetilide block), less the hit threshold is -11.4%.
In the case of `Cc1ccc2c(c1)N(CC(=O)N1CCC(C)CC1)C(=O)c1cccnc1O2`, the activation (rescue from dofetilide block), less the hit threshold is -4.18%.
In the case of `O=C(/C=C/c1ccco1)NC(=S)Nc1ccccc1Br`, the activation (rescue from dofetilide block), less the hit threshold was 0.92%.
On to `O=C(Nc1ccc(-c2cscn2)cc1)C1CCCN(Cc2ccc(CO)o2)C1` (stereo not given), for which the activation (rescue from dofetilide block), less the hit threshold is -2.17%.
As for `Cc1cccc(NC(=O)c2ccc([N+](=O)[O-])o2)c1`, the activation (rescue from dofetilide block), less the hit threshold is -12.5%.
As for `CCOC(=O)c1sc(=S)n2c1[nH]c(=O)c1ccc(C(=O)OC)cc12`, the activation (rescue from dofetilide block), less the hit threshold is 77.9% (active).
Regarding `Cc1cc(OC(=O)c2c(Cl)cccc2Cl)nc(C)n1`, the activation (rescue from dofetilide block), less the hit threshold is -14.7%.
Regarding `S=c1[nH]c2ccccc2c2ccccc12`, the activation (rescue from dofetilide block), less the hit threshold is 6.26% (active).
In the case of `COc1ccc(/C=C2\SC(=N)N(c3ccc(F)cc3)C2=O)cc1` it was -2.33%.
As for `COc1ccc2cc(C(=O)NCC3CCCO3)[nH]c2c1` (stereo not given), the activation (rescue from dofetilide block), less the hit threshold is -3.17%.
In the case of `O=S(=O)(NCCCc1ccccc1)c1ccc(Br)cc1` it was -3.29%; in that of `COc1cc(C(=O)Nn2c(O)c(C3=c4ccccc4=NC3=O)sc2=S)ccc1O`, -14.6%.
As to `CC(C)C(=O)Nc1nnc(Sc2ccc(N(C)C)cc2)s1`, the activation (rescue from dofetilide block), less the hit threshold is -6.31%.
In the case of `CCOC(=O)CCCN1CC(O)=C(c2nc3ccccc3s2)C1=N` it was -12%.
For the compound `S=C(Cc1ccc(Cl)cc1)N1CCOCC1`, the activation (rescue from dofetilide block), less the hit threshold was -11.3%.
On to `CC1(C)Cc2cccc(OCC(=O)Nc3nccs3)c2O1`, for which the activation (rescue from dofetilide block), less the hit threshold was 7.68% (active).
As for `Cc1cc(Br)ccc1NC(=S)NC1CCCC1`, the activation (rescue from dofetilide block), less the hit threshold was -9.68%.
Turning to `O=C(COC(=O)c1cnc(Cl)c(Cl)c1)NCc1ccco1`, the activation (rescue from dofetilide block), less the hit threshold is 40.4% (active).
Consider `Cn1c(CC(=O)Nc2ccc(F)cc2)nnc1SCC(=O)NC1CCCCC1`, for which the activation (rescue from dofetilide block), less the hit threshold is -1.47%.
With `CCN1CCCC1CNC(=O)Cn1cnc2ccc(S(=O)(=O)N3CCC(C)CC3)cc2c1=O` (stereo not given), the activation (rescue from dofetilide block), less the hit threshold is 7.23% (active).
Regarding `COc1cc(-c2noc(C3CCCN(S(=O)(=O)c4cccc(Cl)c4)C3)n2)cc(OC)c1OC` (stereo not given), the activation (rescue from dofetilide block), less the hit threshold is -11.3%.
On to `O=[N+]([O-])c1ccccc1S(=O)(=O)Nc1cccc2cccnc12`, for which the activation (rescue from dofetilide block), less the hit threshold is -0.19%.
In the case of `O=P(O)(CP(=O)(c1ccccc1)c1ccccc1)c1ccccc1` it was -3.04%; in that of `CCc1cc2c(=O)c(-c3ccc(F)cc3)c(C(F)(F)F)oc2cc1OCC(=O)O`, -11.1%; in that of `CCc1ccc(NC(=O)C(=O)NNC(=O)c2cccs2)cc1`, 46.7% (active).
On to `Brc1ccc(Nc2c3c(nc4ncnn24)CCC3)cc1`, for which the activation (rescue from dofetilide block), less the hit threshold is -14.2%.
On to `CCOC(=O)CC(=O)CSc1nc(-c2ccccc2)cc(-c2ccc(Cl)cc2)c1C#N`, for which the activation (rescue from dofetilide block), less the hit threshold was -4.82%.
Consider `Cc1nc(-c2ccc(Cl)cc2)sc1C(=O)NN`, for which the activation (rescue from dofetilide block), less the hit threshold was -10.7%.
Take `COc1cccc(CNCc2ccc3c(c2)OCO3)c1`: the activation (rescue from dofetilide block), less the hit threshold was -1.37%.
With `Cc1cc(C)c2c(=O)[nH]c(SCC(=O)Nc3ccc(Br)cc3)nc2n1` the figure was -11.1%; with `CC(C)NC(=O)CCCn1c(=S)[nH]c2cc3c(cc2c1=O)OCO3`, -9.07%; with `CS(=O)(=O)N(CC(=O)NC1CCCC1)Cc1ccc(F)cc1`, 1.73%.
For the compound `Cc1ccc(C)c(C(C)NC(=O)C2CCCO2)c1` (stereo not given), the activation (rescue from dofetilide block), less the hit threshold is -6.97%.
Consider `Cc1ccc(S(=O)(=O)c2c[nH]c3ccc(C)cc3c2=O)cc1`, for which the activation (rescue from dofetilide block), less the hit threshold was -9.36%.
In the case of `COc1ccc(CNS(=O)(=O)c2cc(-c3cc(C)no3)ccc2C(C)C)cc1` it was -6.05%.
For `CN(c1ccccc1)S(=O)(=O)c1ccc(Cl)c(C(=O)OCC(=O)N2CCOCC2)c1`, the activation (rescue from dofetilide block), less the hit threshold is 4.51%.
With `COc1cc(NS(=O)(=O)c2ccc3ccccc3c2)c2ncccc2c1`, the activation (rescue from dofetilide block), less the hit threshold was 5.48% (active).
In the case of `O=c1c2ccccc2ncn1CCCCOc1ccccc1F` it was -7.18%; in that of `Cc1cccc(NC(=S)NCCN(C2CCCCC2)C2CCCC2)c1`, -7.92%; in that of `Cc1cc(O)c(C(=O)/C=C/c2c(F)c(F)c(F)c(F)c2F)c(=O)o1`, -23.3%.
With `Cc1cc(C)c(S(=O)(=O)c2ccccc2)c(OC(=O)c2c(F)cccc2Cl)n1` the figure was 8.53% (active).
With `CC1(OC(=O)C2CCCC2)C(=O)C=C2C=C(c3ccc(C#N)cc3)OC=C2C1=O` (stereo not given), the activation (rescue from dofetilide block), less the hit threshold is 7.34% (active).
With `CC(=O)Cc1nsc(NC(=O)c2ccc(Cl)cc2Cl)n1`, the activation (rescue from dofetilide block), less the hit threshold is -13.1%.
For the compound `COc1ccc(Cl)cc1C(=O)NNC(=S)NC(=O)/C=C/c1ccco1`, the activation (rescue from dofetilide block), less the hit threshold is 34.2% (active).
With `Cc1ccc2nc(-c3ccncc3)cc(C(=O)Nc3ccncc3)c2c1`, the activation (rescue from dofetilide block), less the hit threshold is -6.13%.
As for `FC(F)(F)c1ccnc(Oc2ccc(C3=NCCS3)cc2)c1`, the activation (rescue from dofetilide block), less the hit threshold is -5.42%.
Turning to `Cc1ccc(NC(=O)C(CC(=O)O)C2CCCO2)c(C)c1` (stereo not given), the activation (rescue from dofetilide block), less the hit threshold is -3.96%.
Turning to `CC(C)C(C(=O)NCc1ccco1)N(CC1CCCO1)C(=O)CNS(=O)(=O)c1ccc(F)cc1` (stereo not given), the activation (rescue from dofetilide block), less the hit threshold is 0.16%.
In the case of `Cc1cc2c(cc1S(=O)(=O)NCc1ccc(Cl)cc1)OCC(=O)N2`, the activation (rescue from dofetilide block), less the hit threshold was -9.71%.
For the compound `CC(=O)N1CCc2cc(Br)cc(S(=O)(=O)CCC(=O)Nc3c(C)n(C)n(-c4ccccc4)c3=O)c21`, the activation (rescue from dofetilide block), less the hit threshold was -18%.
